From the supplement of paper PMC10681739 come the findings set out here.

This experiment deals with T1, ETS1 (UniProt P14921).
T1 sequence: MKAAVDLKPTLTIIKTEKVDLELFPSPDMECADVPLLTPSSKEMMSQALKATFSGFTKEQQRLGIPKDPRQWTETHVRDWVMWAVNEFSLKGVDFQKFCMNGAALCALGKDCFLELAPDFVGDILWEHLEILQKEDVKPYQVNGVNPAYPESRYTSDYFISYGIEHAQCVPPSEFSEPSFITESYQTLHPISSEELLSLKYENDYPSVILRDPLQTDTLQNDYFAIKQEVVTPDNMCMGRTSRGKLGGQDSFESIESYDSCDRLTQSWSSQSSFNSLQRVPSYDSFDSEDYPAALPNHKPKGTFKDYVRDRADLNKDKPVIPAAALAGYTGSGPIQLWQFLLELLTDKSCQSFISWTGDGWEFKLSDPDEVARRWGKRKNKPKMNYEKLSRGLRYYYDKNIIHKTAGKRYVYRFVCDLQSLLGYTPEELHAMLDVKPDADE
Description: ETS1 binding intensity (PBM fluorescence), ETS1 alone (arbitrary fluorescence units); higher = stronger binding. Particulars: ETS1 concentration 1 nM; RUNX1 concentration 0 nM. As to the method: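 Cooperative genomic-context PBM: 36-bp genomic probes with neighbouring ETS1 and RUNX1 sites, double-stranded on Agilent 4x180k arrays. Full-length recombinant human ETS1 (1 nM) was incubated alone or with RUNX1 (25 nM) and detected with anti-ETS1 antibody plus Alexa488 secondary. Value is the median fluorescence intensity over 4 replicate spots; the ETS1+RUNX1 data were normalised to the ETS1-only data using probes without RUNX1 sites. The 36-bp variable region sits on the array probe with constant linker/primer flanks that are not printed.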
Consider GCCAACAGGAAGCTGGAAGCCAACCGCACTGTGTGC, for which the ETS1 binding intensity was 1190.
In turn, AGGAGAACTTCCGCCCTTACTATATTACCGCCGGTA gave an ETS1 binding intensity of 1180.
For AGAGGAAGTAAATTCTAACAGTGGAAACCACAGATT the value was 647.
GCAGGCGGAGCTTGAGGAAACCGCAGATAAGTTTTT returned an ETS1 binding intensity of 463.
For TATGTCTGACTTCCGCTCGTGGTTTCCATCTTAGCC the value was 2870; for GGGCTCCCAGAAGGATGTGGTTTCTGAGTACGTTGG, 582; for GAGGAGGAAAGCGGAAGCGCTGCCCGCAGTGGTAGG, 4260.
Next, CTTGTGCCTACATCCTGTAGCTGTGGTTTAGGGACG: 1420; GGCAGCCGGCTTCCGGCTGTGGGTGGTGCGGGGGAC: 1370.
For TGGAATTGAAAGGAAGCTGGCGCCACCGCAGAGGAC the value was 658; for GTATGGGAAGTGATCTGGCTGCAAACCGCAAGAGAG, 549.
TTGGTTGTTGCCAGAGGATGTGGGTTGGCGGGGGAG: the ETS1 binding intensity worked out at 1690.
Next, CTTTGCAGGAAGCTGGGGTTCACCCACAGCCTTGTT: 749; CCTCAATTTCCTGGCCAGAGAAACCACTGCCTCTCA: 546.
For CTTCGACCCCGGAAGCGCTAACCACCCCGGGGGCCG the value was 4160; for CTGCTGGGCCCCTTCCTGTCAGCGGTTGCTCTTTAC, 673; for GGGGCCTCTGCTACTTCCTAGACCGCAAAATGGAGA, 413.
For TCCCGGCGTTCTTCCGCTGGCTCAGCCGCAAGTACC the value was 573; for AGGCCGCTTCCTCCCACATGAAACCGCAGGCTTCGG, 374; for GCTCAAGTACCGGAAAGGCCCGCAGAAAGAAGGGCA, 1400.
GGGAGGTCACATCCTGCCCGCGGTCTCAGAAAAGCT had an ETS1 binding intensity of 821.
Next, TTTCACTTCCGGCATGTTTTTCACCCACAGGGATAT: 3910; GCGCCCCGCTTCCGGGGCCGCCCTAAACCGCGGCCG: 944.
For CCAAGTGTAAAACGGAAGCTCAACCACGAATCTTAC the value was 1510; for CTGCACAAGGAAGCGCCTGTGTTGCTGTGGGCGGAG, 472; for TCGCTTCCTGCTCCACTTCTCGGCGCCCACATCTCC, 514.
Next, CCCCGGGAAGGGAAGTTTGTGGCGGAGGAGGTTCGT: 592; GACTTGGGGGAAGTGGCTTGGTTTGCGTGGTTTCTC: 433; TCTGCCGCCAGCCCATCCGCGACCGCATCCAGATCT: 346.
Turning to TAACGCGAGAACTTCCTGCGGGCCACGCCCTCTTTC, the ETS1 binding intensity amounted to 571.
Next, TGATCAGCAAAAGGAAGTGGTTAACATGGCCCAGAA: 1540; CAGCAGAGGCGCGGATGTGGTTAAACGAGTGCCGTC: 775; CCTCTCAACAGCATTTCCTGGTGGTCAGATATCTGA: 580.
Next, TTGTCGGGTATGGGATGTGGGCAGAGAGTATGATGG: 604; TCGCATAGCCGGGAAGCGCGGTGGAGGTTGTTGGGG: 428.
For GTATCACTTCCTGTTTTCCTCTGTGGCTTACTGCTG the value was 3310; for GAGTGACTGCTAACGGATGTGTGGTTTCTTTAGTTT, 2000; for TAAGAGATTTCCTGTAAAGGTAACCACCAGCAAAGA, 522.
With CCGGGAAGGCGGAAGCAGCAGAGACGCCGCAAGGCC, the ETS1 binding intensity was found to be 1320.
On to TACAGCCAGGAAATGGGGAGGGTGCTGCGGGCGGCA, for which the ETS1 binding intensity worked out at 858.
